High-throughput results deposited in PubChem by National Center for Advancing Translational Sciences (NCATS).
Hits are enriched below; roughly 10% of the tested compounds scored in any of these assays.
G9a inh: inhibitors of human histone lysine methyltransferase G9a; Q96KQ7; Potency, µM (doses to about 102 µM), actives largely listed as inhibitors; 8.8% of 350,000 active; G9a H3K9 monomethylation, AlphaScreen, 2 h; further: nearly all actives have a fitted effect of over 75% in size
Target sequence (Q96KQ7 913-1193 limits assumed): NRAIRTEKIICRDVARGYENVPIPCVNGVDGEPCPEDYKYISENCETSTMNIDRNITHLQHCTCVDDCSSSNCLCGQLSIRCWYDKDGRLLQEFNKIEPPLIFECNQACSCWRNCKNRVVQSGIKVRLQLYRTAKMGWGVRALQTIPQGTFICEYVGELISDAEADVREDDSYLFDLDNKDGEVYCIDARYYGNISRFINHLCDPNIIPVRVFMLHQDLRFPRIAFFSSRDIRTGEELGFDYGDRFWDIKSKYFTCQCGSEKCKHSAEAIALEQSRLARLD
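G9a (20 nM) preincubated 15 min RT with compounds, then 500 nM biotinylated H3K9 peptide and 20 uM SAM added; 2 h RT reaction. Monomethyl-H3K9 product detected by AlphaScreen with anti-H3K9me1 antibody, streptavidin donor and anti-rabbit IgG acceptor beads.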
PLK1 PBD inh: blocks phosphopeptide binding to human PLK1 polo-box domain. P53350. Plk1 PBD binding of FITC phosphopeptide, fluorescence polarization. Potency, µM, hits mostly inhibitors. 2.8% of 360,000 active. AID 720504; further: series mostly up to about 57 µM; nearly all actives have a fitted effect of over 65% in size
Mm-Cpn inhibitor: blocks the Methanococcus maripaludis chaperonin Mm-Cpn; Potency, µM (top dose mostly 76.9 µM), most hits filed as inhibitors; purified Mm-Cpn ATPase, ADP Transcreener TR-FRET; 0.031% of 330,000 active; further: nearly all actives have a fitted effect of over 80% in size
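Purified archaeal Mm-CPN (25nM final) preincubated 10 min at 37degC with compound, then 10uM ATP for 30 min at 37degC; ADP measured by HTRF Transcreener TR-FRET; buffer 30 mM TRIS pH 7.4, 100mM KCl, 5mM MgCl2, 1mM DTT.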
CCT chaperon mod: changes cytosolic chaperonin activity; activity change, % (test concentration not listed), hits read low; purified chaperonin ATPase assay, HTRF ADP detection, 30 min; AID 651819; 0.3% of 360,000 active; in the data active means activity change below about -30%
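ATPase activity: ADP formed was measured by HTRF Transcreener (665/615 nm ratio) after 30 min at 37 deg C with 10 uM ATP. Compounds screened at one 76 uM concentration against 40 or 20 nM TRiC in Tris pH 7.4/KCl/MgCl2/DTT buffer.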
VDR inh: inhibitors of human vitamin D receptor. 0.93% of 400,000 active. Potency, µM, hits mostly inhibitors. P11473. VDR-SRC2-3 peptide fluorescence polarization, 2 h. AID 504847
Target sequence (P11473 whole entry, looked up): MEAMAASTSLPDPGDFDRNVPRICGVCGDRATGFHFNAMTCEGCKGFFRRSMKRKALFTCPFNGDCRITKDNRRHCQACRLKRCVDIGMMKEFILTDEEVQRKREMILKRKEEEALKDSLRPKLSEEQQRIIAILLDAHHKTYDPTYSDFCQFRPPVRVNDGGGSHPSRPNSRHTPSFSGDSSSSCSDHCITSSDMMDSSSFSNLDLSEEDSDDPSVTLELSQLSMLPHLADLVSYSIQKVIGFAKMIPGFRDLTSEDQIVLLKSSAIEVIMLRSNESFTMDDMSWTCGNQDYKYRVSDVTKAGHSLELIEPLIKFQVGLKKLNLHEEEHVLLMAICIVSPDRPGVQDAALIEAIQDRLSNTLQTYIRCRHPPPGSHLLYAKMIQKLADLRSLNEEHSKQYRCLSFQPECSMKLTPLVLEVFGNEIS
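Fluorescence polarization assay of small-molecule disruption of VDR binding to coregulator peptide SRC2-3. Compounds and controls pin-transferred, then read after 2 h incubation at ambient room temperature.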
Sfp PPTase inh: blocks B. subtilis Sfp PPTase activity; 3.5% of 310,000 active; Q9F4F7; Biochemical Sfp PPTase activity, qHTS; Potency, µM, most hits filed as inhibitors; AID 1490;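 further: the enzyme is Sfp with the accession as filed and its product quenches rhodamine fluorescence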
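Fluorescence-quenching assay: 15 nM Sfp-PPTase preincubated 15 min at room temperature with compound, then 5 uM rhodamine-CoA and 12.5 uM BHQ-2-labelled YbbR peptide added. Fluorescence (ex 525/em 598 nm) read at start and after 30 min; difference gives rate.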
Large screens that a line does not name were inactive; ! = not active in a repeat. Unless noted, the call rests on the fitted dose curve; in most records, active means well fitted curve in the direction sought with a large enough effect; inconclusive means small, poorly fitted or top-dose-only effect, or another doubt; inactive means no such curve, though single readings can be large; an effect the other way counts as inactive or inconclusive.

C[C@H](CO)N1C[C@H](C)[C@@H](CN(C)C(=O)Nc2ccccc2)Oc2ccc(NC(=O)Nc3ccccc3)cc2C1=O	CCT chaperon mod -43.6 (no result: G9a inh, Sfp PPTase inh)
CCOC(=O)c1c(NC(=O)CSc2nc3ccccc3[nH]2)sc2c1CC(C)(C)NC2(C)C	G9a inh 40µM (no result: Sfp PPTase inh)
CCCCNC(=O)c1ccc2c(c1)NC(=O)C(CS(=O)(=O)Cc1cccc(C)c1)N2 (stereo unspecified)	G9a inh 14.1µM (no result: PLK1 PBD inh, Mm-Cpn inhibitor, CCT chaperon mod, Sfp PPTase inh)
CC(C)Cn1c(CN2CCN(c3cccc(Cl)c3)CC2)nc2c1c(=O)[nH]c(=O)n2C	none (no result: PLK1 PBD inh, Mm-Cpn inhibitor, CCT chaperon mod, Sfp PPTase inh)
CCN(CC)S(=O)(=O)c1cccc(-c2n[nH]c(=S)n2/N=C/c2ccc(OC(F)F)cc2)c1	G9a inh 1.78µM, PLK1 PBD inh inconclusive, Sfp PPTase inh inconclusive
O=C(CCSc1ccc(Cl)cc1)N1CCN(c2ccc(O)cc2)CC1	G9a inh 32µM, Sfp PPTase inh 79µM
CC(C)(C)c1cc(C(=O)CCN2CCOCC2)cc(C(C)(C)C)c1O	G9a inh 50.1µM, PLK1 PBD inh inconclusive, VDR inh 50.1µM
COC(=O)CC1Oc2ccccc2-n2cc(-c3ccc(F)cc3)nc21 (stereo unspecified)	none (no result: PLK1 PBD inh, Mm-Cpn inhibitor, CCT chaperon mod, Sfp PPTase inh)
Nc1c(C(=O)NC2CCCC2)c2nc3ccccc3nc2n1N	G9a inh 50.1µM, Sfp PPTase inh 31.6µM
Cc1cc(N(C)C)cc(C)c1N=Nc1cc[n+]([O-])cc1	none (no result: G9a inh, Mm-Cpn inhibitor, VDR inh, Sfp PPTase inh)
COc1cc(/C=N/n2c(-c3ccccc3)n[nH]c2=S)cc(OC)c1O	G9a inh 0.71µM, Sfp PPTase inh inconclusive
CNc1ccc(Oc2nc([N+](=O)[O-])nn2C)cc1	G9a inh 50.1µM
COc1ccccc1N1CCN(CCCOc2ccc(F)cc2)CC1	G9a inh 8.9µM
O=C1C(=O)N(Cc2ccncc2)C(c2ccccc2F)/C1=C(\O)c1ccc2c(c1)OCCO2 (stereo unspecified)	G9a inh 40µM
O=c1[nH]cnc2c1N1CCC2CC1	G9a inh 44.7µM
COc1cccc(NC(=O)CSc2nc(=O)n(Cc3ccncc3)c3c2CCC3)c1	none (no result: PLK1 PBD inh, Mm-Cpn inhibitor, CCT chaperon mod, Sfp PPTase inh)
COc1ccc(Oc2ccc3c(C(F)(F)F)cc(C(F)(F)F)nc3n2)cc1	none
COc1ccc(NC2CCCN(C(=O)CSc3ccccc3)C2)cc1 (stereo unspecified)	G9a inh 35µM
Nc1ccc(Nc2nc(-c3cc4ccccc4oc3=O)cs2)cc1	G9a inh inconclusive
COc1ccc(C2CC(c3ccccc3)Oc3cc(C)cc(C)c32)cc1 (stereo unspecified)	none (no result: G9a inh, PLK1 PBD inh, Mm-Cpn inhibitor, CCT chaperon mod)
C/C=C/c1ccc(OCCCNC)c(OC)c1	G9a inh 15.8µM
Cc1cc(C(=O)CN2C(=O)C(=O)N(Cc3ccccc3)C2=O)c(C)n1CC1COc2ccccc2O1 (stereo unspecified)	none
NC(=O)c1cc(S(=O)(=O)NC2CCCCC2)co1	none
COc1cccc(CC2(CO)CCCN(Cc3ccccc3Cl)C2)c1 (stereo unspecified)	G9a inh 79µM
O=C(CN1CCCCC1)c1c[nH]c2ccccc12	none (no result: G9a inh)
Nc1nc2ncc(C(=O)c3cc(Cl)cc(Cl)c3O)cc2s1	G9a inh 50µM, PLK1 PBD inh inconclusive
CN(C)c1cccc(C(=O)NCCCn2ccc3ccccc32)c1	G9a inh 71µM
CCOc1ccc(C2C(C(=O)C3CC3)N3C=C(C#N)C=CC3C2(C#N)C#N)cc1 (stereo unspecified)	G9a inh 25µM, Sfp PPTase inh inconclusive (no result: PLK1 PBD inh, CCT chaperon mod, VDR inh)
COc1ccc(Br)c2oc(S)cc(=O)c12	G9a inh 7.1µM, PLK1 PBD inh inconclusive, VDR inh inconclusive, Sfp PPTase inh inconclusive
CC(C)c1ccc(/C=N/NC(=O)c2nnn(-c3nonc3N)c2CN2CCOCC2)cc1	G9a inh inconclusive
CCN(CC)CCC(c1ccc(N(C)C)cc1)c1c(OC)cc(OC)c2c(C)cc(=O)oc12 (stereo unspecified)	none (no result: G9a inh, PLK1 PBD inh, Mm-Cpn inhibitor, CCT chaperon mod)
COc1cccc(C2/C(=C(\O)c3ccc4c(c3)OCCO4)C(=O)C(=O)N2c2nnc(C)s2)c1 (stereo unspecified)	none
COc1ccc(-n2c(/C=C/c3cc(OC)c(OC)cc3OC)nc3cc4ccccc4cc3c2=O)cc1Cl	none (no result: PLK1 PBD inh, Mm-Cpn inhibitor, CCT chaperon mod, Sfp PPTase inh)
COc1ccc(/C=C2\SC(=O)N(CCNC(=O)CN3C(=O)NC4(CCCC4)C3=O)C2=O)cc1	G9a inh 50.1µM (no result: Sfp PPTase inh)
COc1ccc(NC(=O)/C(N=Nc2ccc(Cl)c(S(=O)(=O)Nc3ccc(Cl)cc3)c2)=C(\C)O)cc1	CCT chaperon mod -47.9 (no result: G9a inh, Sfp PPTase inh)
Cc1ccc(S(=O)(=O)N2CCCC2C(=O)Nc2nc3ccccc3s2)cc1 (stereo unspecified)	G9a inh 16µM
CNC(=S)N(C1=NCC(c2ccc([N+](=O)[O-])cc2)S1)c1ccccc1 (stereo unspecified)	G9a inh 35µM
CO/N=C/c1ccc(Sc2ccccc2)c([N+](=O)[O-])c1	G9a inh inconclusive
O=C(Nc1ccc(OCc2ccccc2)cc1)c1cccc([N+](=O)[O-])c1	CCT chaperon mod -46
COc1cccc(C(=O)NCCS(=O)(=O)N2CCCCCC2)c1	G9a inh inconclusive (no result: Sfp PPTase inh)
COc1ccc(Cn2c(O)c(C=Nc3ccccc3C(=O)O)c3ccccc3c2=O)cc1	PLK1 PBD inh inconclusive (no result: G9a inh)
Cc1ccc(Nc2cc(C)c(C#N)c3nc4ccccc4n23)c(C)c1	none (no result: PLK1 PBD inh, Mm-Cpn inhibitor, CCT chaperon mod, Sfp PPTase inh)
COc1ccc(N2CCN(C(=O)COC(=O)Cc3cccc(OC)c3)CC2)cc1	G9a inh 40µM (no result: Sfp PPTase inh)
COc1ccc(Nc2cc(C(=O)NCCCN3CCN(C)CC3)c3ccccc3n2)cc1OC	G9a inh 3.5µM
COc1cc(NS(=O)(=O)c2ccc3c(c2)CC(=O)N3)cc(OC)c1OC	G9a inh 0.35µM (no result: PLK1 PBD inh, Mm-Cpn inhibitor, CCT chaperon mod, Sfp PPTase inh)
C[C@H](NC(=O)N1CCn2c1nc1ccccc12)C(=O)NC1CC1	none
